Measured values: PubChem BioAssay (NCATS)
Several values for one entry are separate records, joined by “and”; a condition that tells them apart may be missing. Equal values may be shown once. Results filed as inconclusive are left out. Some compounds were tested as several samples or in several runs, with calls that do not always agree. For part of these data: Measured potencies and affinities stand elsewhere. Activity calls are given as the source filed them. Unless noted, the rule behind the calls is not given here.

Experiments:
[1] = qHTS Assay for Identifying Gametocytocidal Compounds (AID 743244; active = well fitted curve in the direction sought with a large enough effect; an effect the other way counts as inactive or inconclusive; note: potency is the fitted concentration of half-maximal effect;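 for max response: % is set by controls: 0 for no effect and ±100 for the full control effect; actives lower the fluorescent signal which means gametocytes are killed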); details: P. falciparum 3D7 stage III-V gametocytes, alamarBlue, 72 h; max response: stronger effect = lower value
Summary of the method: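 Viability read-out was resazurin reduction (alamarBlue, 24 h) measured at Ex 525/Em 598 nm. Beforehand, late-stage (III-V) 3D7 P. falciparum gametocytes at 20,000 cells/well were incubated with compound 72 h at 37C under 5% CO2.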

[2] = Ebola virus entry assay, green fluorescence channel
[3] = Ebola virus entry assay, blue channel fluorescence
[4] = Ebola virus entry assay, ratio channel
[5] = Ebola virus entry assay, green channel fluorescence
[6] = qHTS assay for cell viability of HEK293 cells (AID 743288; active = well fitted curve in the direction sought with a large enough effect; an effect the other way counts as inactive or inconclusive; note: nearly all actives have a fitted effect of over 50% in size; note: potency is the fitted concentration of half-maximal effect; for max response: % is set by controls: 0 for no effect and ±100 for the full control effect); details: ATP luminescence (CellTiter-Glo), 18 h; max response: stronger effect = lower value
Summary of the method: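 After 18 h compound exposure at 37 C, parental HEK293 cells (2,000/well) are lysed with CellTiter-Glo and luminescence is read following 30 min at room temperature.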

[7] = qHTS assay for cell viability of the p53RE-bla HCT-116 cell line (AID 743292; active = well fitted curve in the direction sought with a large enough effect; an effect the other way counts as inactive or inconclusive; note: nearly all actives have a fitted effect of over 55% in size; note: potency is the fitted concentration of half-maximal effect)
Summary of the method: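 Luminescent ATP quantitation (CellTiter-Glo) served as the viability read-out; reagent was added after 16 h compound exposure at 37 C and read after 30 min at room temperature. Cells: p53RE-bla HCT-116, 4,000 per well.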

[8] = molecular target: T1, Hexokinase-4 (Homo sapiens) + Glucokinase regulatory protein (Homo sapiens) (UniProt P35557+Q14397); experiment: qHTS assay for inhibitors of recombinant human GCK-GKRP interaction: Diaphorase-coupled assay (AID 743205; active = well fitted curve in the direction sought with a large enough effect; an effect the other way counts as inactive or inconclusive)
Summary of the method: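 GST-GCK (10 nM) with FLAG-GKRP (10 nM), 5 mM glucose and 0.4 mM ATP in pH 7.6 Hepes; compounds preincubated 20 min with substrate. G6PDH/diaphorase coupling converts resazurin to resorufin, read kinetically (ex 525/em 590 nm) for 30 min.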

[9] = molecular target: T1, Hexokinase-4 (Homo sapiens) + Glucokinase regulatory protein (Homo sapiens); experiment: qHTS assay for inhibitors of recombinant human GCK-GKRP interaction: ADP-Glo assay (AID 743206; active = well fitted curve in the direction sought with a large enough effect; an effect the other way counts as inactive or inconclusive;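 note: plate controls were DMSO plus enzyme for no effect and no enzyme for full effect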)
Summary of the method: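 Pin-transferred compounds meet a 15 nM GST-GCK/15 nM FLAG-GKRP/2 uM S6P mix (dispense concentrations). ATP is then added to 0.4 mM final with 5 mM glucose, and the reaction runs 60 min at room temperature. ADP is quantified luminescently.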

[10] = molecular target: T1, Hexokinase-4 (Homo sapiens) + Glucokinase regulatory protein (Homo sapiens); experiment: qHTS assay for inhibitors of recombinant human GCK-GKRP interaction: HTRF assay (AID 743207; active = well fitted curve in the direction sought with a large enough effect; an effect the other way counts as inactive or inconclusive;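 note: 0% = DMSO with GCK present and -100% = DMSO wells lacking GCK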)
Summary of the method: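 GST-GCK and FLAG-GKRP (5 nM each) were combined with 2 uM S6P in pH 7.1 Hepes/MgCl2/KCl/DTT buffer, then compound and anti-FLAG XL665/anti-GST K antibodies were added. After 60 min at room temperature, HTRF 665/615 nm emission was read.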

[11] = qHTS profiling for inhibitors of Plasmodium falciparum (3D7) proliferation (AID 743322);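 note: infected erythrocytes exposed to compound for 72 h before lysis; 100% = DMSO vehicle wells and 0% = 0.29 µM artemisinin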; details: P. falciparum 3D7 proliferation; at 28.7 µM (top of the series)
Summary of the method: (§1)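 Parasite DNA was quantified by SYBR Green I fluorescence (ex 485, em 535 nm) after overnight lysis in saponin/Triton buffer at room temperature. Cultures at 0.3% parasitemia and 2.5% hematocrit were first exposed to compound for 72 h at 37 C; signals were normalised to artemisinin (0.29 uM) and vehicle wells.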

[12] = qHTS profiling for inhibitors of Plasmodium falciparum (DD2) proliferation (AID 743323); details: lower = more inhibition; at 28.7 µM (top of the series)
Summary of the method: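 1536-well qHTS; infected RBCs 0.3% parasitemia/2.5% Hct final; cpd 72 h 37 C 5% CO2; lysis buffer + SYBR Green I, o/n RT dark; FI 485/535; norm. to 0.29 uM artemisinin and DMSO, plate-stack corrected.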

[13] = qHTS profiling of the MIPE4 collection as inhibitors of Plasmodium falciparum (3D7) proliferation (AID 743344);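 note: scaled between DMSO vehicle wells and 0.29 µM artemisinin as full inhibition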; details: P. falciparum 3D7 in erythrocytes, SYBR Green DNA fluorescence, 72 h; at 28.5 µM (top of the series) unless noted
Summary of the method: as §1

[14] = qHTS profiling of the MIPE4 collection as inhibitors of Plasmodium falciparum (DD2) proliferation (AID 743345); details: P. falciparum Dd2 in erythrocytes, SYBR Green DNA, 72 h; at 28.5 µM (top of the series) unless noted
Summary of the method: as §1

[15] = qHTS profiling of the MIPE4 collection as inhibitors of Plasmodium falciparum (DD2) proliferation (Rep 2) (AID 743346); details: P. falciparum Dd2 in erythrocytes, SYBR Green DNA, 72 h; at 28.5 µM (top of the series) unless noted
Summary of the method: as §1

[16] = qHTS profiling of the MIPE4 collection as inhibitors of Plasmodium falciparum (HB3) proliferation (AID 743347);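 note: plate controls were DMSO vehicle wells for no effect and artemisinin wells for full effect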; details: P. falciparum HB3 in erythrocytes, SYBR Green DNA, 72 h; at 28.5 µM (top of the series) unless noted
Summary of the method: as §1
Throughout, for efficacy: 0% is about no effect.

T1 sequence (P35557 whole entry, looked up): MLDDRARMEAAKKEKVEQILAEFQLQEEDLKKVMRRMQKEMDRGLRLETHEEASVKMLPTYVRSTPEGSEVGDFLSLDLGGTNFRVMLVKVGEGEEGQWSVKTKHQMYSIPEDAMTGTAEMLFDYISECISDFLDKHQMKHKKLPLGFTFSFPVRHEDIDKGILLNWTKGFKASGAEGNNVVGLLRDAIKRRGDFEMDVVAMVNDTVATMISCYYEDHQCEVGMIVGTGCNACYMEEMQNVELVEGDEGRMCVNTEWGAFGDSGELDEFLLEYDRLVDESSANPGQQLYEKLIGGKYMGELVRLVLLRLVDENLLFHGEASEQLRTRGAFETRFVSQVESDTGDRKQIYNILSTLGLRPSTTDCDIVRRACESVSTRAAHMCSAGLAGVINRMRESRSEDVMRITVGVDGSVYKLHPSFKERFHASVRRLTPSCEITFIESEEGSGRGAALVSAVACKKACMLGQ
T1 sequence (Q14397 whole entry, looked up): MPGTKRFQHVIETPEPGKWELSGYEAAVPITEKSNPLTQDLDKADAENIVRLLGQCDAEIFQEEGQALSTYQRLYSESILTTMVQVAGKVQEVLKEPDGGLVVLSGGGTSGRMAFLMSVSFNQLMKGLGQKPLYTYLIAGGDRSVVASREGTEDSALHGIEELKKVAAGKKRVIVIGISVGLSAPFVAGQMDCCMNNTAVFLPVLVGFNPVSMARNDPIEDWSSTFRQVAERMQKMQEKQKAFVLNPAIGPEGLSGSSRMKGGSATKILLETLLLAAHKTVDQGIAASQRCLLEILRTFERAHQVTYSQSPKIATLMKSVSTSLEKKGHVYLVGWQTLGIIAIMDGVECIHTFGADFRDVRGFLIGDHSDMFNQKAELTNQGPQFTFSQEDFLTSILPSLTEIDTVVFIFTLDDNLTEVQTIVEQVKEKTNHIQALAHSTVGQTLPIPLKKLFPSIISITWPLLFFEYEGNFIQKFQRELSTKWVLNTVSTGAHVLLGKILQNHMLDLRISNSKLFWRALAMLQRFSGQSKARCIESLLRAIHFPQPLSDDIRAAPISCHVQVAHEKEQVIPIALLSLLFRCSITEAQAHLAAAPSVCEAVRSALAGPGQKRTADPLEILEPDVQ

CC(C)(N)Cc1ccc(Cl)cc1
inactive: max response [1] 12.2% | efficacy [2] 29.5% | outcome [3] | outcome [4] | outcome [5]

FC(F)(F)c1cccc(C2=CCN(CCc3ccc4ccccc4c3)CC2)c1
inactive: max response [1] 11.8% | efficacy [2] -24.5% | outcome [3] | outcome [4] | outcome [5]

Oc1ccccc1-c1ccccc1
inactive and 708 µM (active): Potency [7]
inactive: max response [6] -4.38% and -13.9% and 2.52% | efficacy [2] 11.7% | outcome [3] | outcome [4] | outcome [5]
active: Potency [6] 891 µM

CC(C)(C)NCC(O)c1cc(Cl)c(N)c(Cl)c1 (centres undefined)
inactive: max response [1] -5.19% | efficacy [2] -12% | outcome [3] | outcome [4] | outcome [5]

Nc1ccncc1
inactive: outcome [8] | outcome [9] | outcome [10] | max response [1] 0.934% and 25.7% | max response [6] -3.71% | Potency [7] | efficacy [2] -10% | outcome [3] | outcome [4] | outcome [5]

Oc1cccc2cccnc12
active: Potency [1] 11.2 µM and 25.1 µM
inactive: max response [6] -19.7% | Potency [7] | efficacy [2] -17.8% | outcome [3] | outcome [4] | outcome [5]

Cn1cc(C2=C(c3cn(C4CCN(Cc5ccccn5)CC4)c4ccccc34)C(=O)NC2=O)c2ccccc21
94.2%: remaining parasite growth % (stronger effect = lower value) [11]
6.8%: growth, % of control [16]
11.5%: parasite growth, % of DMSO control [13]
inactive: efficacy [2] 36.4% | outcome [3] | outcome [4] | outcome [5]
21.1%: parasite growth, % of control (lower = inhibition) [15]
19.9%: parasite growth remaining, % of DMSO control (lower = more inhibition) [14]
70%: activity, percent of control [12]

NP(N)(=O)NC(=O)c1ccc(F)cc1
inactive: max response [1] -2.45% | efficacy [2] -25% | outcome [3] | outcome [4] | outcome [5]

Cc1ncc(CNC(=O)N(CCCl)N=O)c(N)n1
inactive: outcome [8] | outcome [9] | outcome [10] | max response [1] -1.52% and 11.3% | efficacy [2] 16.2% | outcome [3] | outcome [4] | outcome [5]

C[C@@H]1O[C@@H](O[C@H]2C[C@@H](O)[C@]3(CO)[C@H]4[C@H](O)C[C@]5(C)[C@@H](C6=CC(=O)OC6)CC[C@]5(O)[C@@H]4CC[C@]3(O)C2)[C@H](O)[C@H](O)[C@H]1O
95.7%: parasite growth remaining, % of DMSO control (lower = more inhibition) [14]
active: Potency [6] 0.0631 µM | AC50 [3] 8.91 µM | AC50 [4] 0.708 µM
inactive: outcome [8] | outcome [9] | outcome [10] | max response [1] -6.85% and -3.14% and -2.93% | efficacy [2] -93.6% | outcome [5]
81.9%: parasite growth, % of DMSO control [13]
101%: growth, % of control [16]

NCC(O)c1ccc(O)cc1 (centres undefined)
inactive: outcome [8] | outcome [9] | outcome [10] | max response [1] 3.16% and 11.7% | max response [6] 1.63% | Potency [7] | efficacy [2] -25.6% | outcome [3] | outcome [4] | outcome [5]

COc1ccc(Cc2nccc3cc(OC)c(OC)cc23)cc1OC
inactive: outcome [8] | max response [1] 8.87% and -8.15% | efficacy [2] 13% | outcome [3] | outcome [4] | outcome [5]

COc1ccccc1N1CCNCC1
inactive: outcome [8] | outcome [9] | outcome [10] | max response [1] 13.1% and 8.67% | efficacy [2] 33.5% | outcome [3] | outcome [4] | outcome [5]

CCCC1CCCCN1 (centres undefined)
inactive: max response [1] -2.88% | efficacy [2] -19.4% | outcome [3] | outcome [4] | outcome [5]

Cc1ccc2c(n1)Oc1ccc(C(C)C(=O)OCC(=O)N(C)C)cc1C2 (centres undefined)
inactive: max response [1] 42.6% and 2.17% | efficacy [2] -14% and -11.2% | outcome [3] | outcome [4] | outcome [5]

N[C@@H](Cc1ccc(Oc2cc(I)c(O)c(I)c2)c(I)c1)C(=O)O
inactive: max response [1] -7.97% | efficacy [2] -32% | outcome [3] | outcome [4] | outcome [5]

CN(C)CCc1ccc(O)cc1
103%: parasite growth, % of DMSO control [13]
104%: growth, % of control [16]
inactive: max response [1] -0.843% | efficacy [2] -10.6% | outcome [3] | outcome [4] | outcome [5]
95.5%: parasite growth remaining, % of DMSO control (lower = more inhibition) [14]

O=C(NC(O)C(Cl)(Cl)Cl)NC(O)C(Cl)(Cl)Cl (centres undefined)
inactive: max response [1] -4.63% | efficacy [2] 18% | outcome [3] | outcome [4] | outcome [5]

Clc1ccc(CCC(Cn2ccnc2)Sc2c(Cl)cccc2Cl)cc1 (centres undefined)
inactive: efficacy [2] -22% | outcome [5]
active: Potency [1] 7.94 µM | AC50 [3] 25.1 µM | AC50 [4] 22.4 µM

CNCC(O)c1ccc(O)cc1 (centres undefined)
99.8%: parasite growth remaining, % of DMSO control (lower = more inhibition) [14]
inactive: outcome [8] | outcome [9] | outcome [10] | max response [1] 28.1% | max response [6] -7.41% | Potency [7] | efficacy [2] -23.3% | outcome [3] | outcome [4] | outcome [5]
53.7%: growth, % of control [16]
81.9%: parasite growth, % of DMSO control [13]
